GRK2 inh = blocks RNA aptamer binding to human GRK2; P25098; bead flow cytometry, FAM-aptamer displacement from GRK2; inhibition of aptamer binding, % at 10 µM; 330,000 tested, 0.59% active; AID 488847;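 active = inhibition of aptamer binding above 40%, roughly 3 SD of noise, on plates passing a quality check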;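 also: median bead fluorescence of bound FAM aptamer so fluorescent compounds give negative values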
TLR9-MyD88 inh = TLR9-MyD88 interaction inhibition; inhibition, % at 4.98 µM; Q9NR96+Q99836; 340,000 tested, 0.21% active; AID 504734; CHO BLA complementation TLR9-MyD88, CCF4 FRET ratio;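 active = inhibition above the mean over all tested compounds plus 3 SD, cut at about 21% in these data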
NOD2 RIPK2 PPI = blocks binding of human NOD2 to RIPK2; inhibition, % at 4.98 µM; O43353; CHO BLA complementation NOD2-RIPK2, CCF4 ratio; 360,000 tested, 0.38% active; in the data active = inhibition above about 21%
Target sequence (O43353 whole entry, looked up): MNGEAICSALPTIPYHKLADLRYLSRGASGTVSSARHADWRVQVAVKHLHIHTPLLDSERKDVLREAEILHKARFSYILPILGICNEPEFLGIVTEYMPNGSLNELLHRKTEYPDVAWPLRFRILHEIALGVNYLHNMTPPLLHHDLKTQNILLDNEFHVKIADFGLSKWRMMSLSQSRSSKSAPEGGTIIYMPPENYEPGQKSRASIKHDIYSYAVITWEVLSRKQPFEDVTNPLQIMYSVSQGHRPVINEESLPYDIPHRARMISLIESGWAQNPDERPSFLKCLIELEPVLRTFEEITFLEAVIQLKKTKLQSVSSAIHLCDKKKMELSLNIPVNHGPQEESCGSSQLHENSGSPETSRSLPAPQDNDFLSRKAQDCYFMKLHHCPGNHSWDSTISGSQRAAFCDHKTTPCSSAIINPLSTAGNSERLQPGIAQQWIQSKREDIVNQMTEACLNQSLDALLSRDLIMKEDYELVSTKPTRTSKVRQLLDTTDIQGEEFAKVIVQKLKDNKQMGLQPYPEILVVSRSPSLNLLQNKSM
ANO1 activ = activators or potentiators of mouse TMEM16A chloride channel. Q8BHY3. HEK293 TMEM16A/YFP-H148Q/I152L, iodide quench fluorescence; hits give low values. B-score at 10 µM. 340,000 tested, 0.3% active. AID 623877;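 active = fluorescence-ratio B-score plate-corrected deviation score at least 3 library SD below zero, with starting fluorescence score within 5 deviations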;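 also: channel opened by trigger with iodide after compound preincubation; score built on the fluorescence ratio of max minus min over baseline; more negative score means more quench and so TMEM16A activation or potentiation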
ANO1 block = inhibitors of mouse TMEM16A calcium-activated chloride channel; Q8BHY3; HEK293 TMEM16A/YFP iodide influx fluorescence, ionomycin; normalized B-score (activity score, 25-100; higher = stronger inhibition) at 10 µM; 310,000 tested, 1.2% active; AID 588511;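 active = ratio plate-corrected score three or more library SD toward inhibition, starting fluorescence score within five deviations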;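 also: score derived from kinetic fluorescence span divided by baseline fluorescence per well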
TLR4-MyD88 BLA = blocks binding of human TLR4 to MyD88; HeLa CL3-4 TLR4/MyD88 BLA complementation, FRET ratio; inhibition, % at 8.4 µM; 200,000 tested, 0.18% active; in the data active = inhibition above about 25%
TMEM16A reconf = TMEM16A (mouse) chloride channel inhibition, re-confirmation. shares compounds with ANO1 block. HEK293 TMEM16A/YFP-H148Q, iodide quench fluorescence; ionomycin added to raise cell calcium. inhibition, % at 10 µM. 2,300 tested, 39% active;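 active = mean duplicate percent inhibition, scaled so buffer wells are 0 and the reference blocker 100, over three buffer SD above buffer mean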
HEK293 Ca mobil = counter-screen for TMEM16A inhibitors: effect on calcium mobilization; shares compounds with ANO1 block; TMEM16A/YFP HEK293, Fluo4 calcium mobilization; calcium response (% of ionomycin), % at 10 µM; 2,300 tested, 2% active; AID 652231;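 active = duplicate-averaged calcium signal over 20% of the ionomycin maximum, relative to buffer baseline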;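 also: each well's signal is peak minus trough fluorescence divided by its pre-addition baseline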
Parental YFP cnt = acts in parental YFP-HEK293 cells lacking TMEM16A, counter-screen; shares compounds with ANO1 block; iodide YFP quench, ionomycin; YFP ratio F(max-min)/F0 at 10 µM; 2,300 tested, under 10 active; AID 652233;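 active = yellow fluorescent protein signal ratio exceeding the buffer control mean by over 5 SD of those controls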;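 also: ratio is mean of duplicate wells from kinetic YFP trace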
ClC-1 inh = blocks the rat ClC-1 voltage-dependent chloride channel; AID 652236; CHO ClC-1-YFP, iodide influx fluorescence quench; iodide control reads 0, buffer control 100; ratio percent, % at 10 µM; 2,300 tested, under 10 active; shares compounds with ANO1 block;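 active = duplicate-mean ratio percent above the mean of iodide-only control wells, which defines zero, plus 5 of their SD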;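 also: higher percent means stronger block of ClC-1 iodide influx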
Hits are given with their value; i = inactive; nt = not tested or not shown. Hits are enriched below; roughly 2.2% of the tested compounds scored in any of these assays.

SMILES	GRK2 inh	TLR9-MyD88 inh	NOD2 RIPK2 PPI	ANO1 activ	ANO1 block	TLR4-MyD88 BLA	TMEM16A reconf	HEK293 Ca mobil	Parental YFP cnt	ClC-1 inh
CCn1nc(NC(=O)c2ccncc2)c2cc3cccc(C)c3nc21	i	i	i	i	i	i	nt	nt	nt	nt
Cc1cc(C)cc(Cn2cc(CN3CC(N4CCN(CCO)CC4)CS3(=O)=O)nn2)c1 (centres undefined)	nt	nt	i	nt	nt	nt	nt	nt	nt	nt
CCc1ccc(-c2nc(CSCC(=O)N3CCN(c4ncccn4)CC3)c(C)o2)cc1	i	i	i	i	25	i	i	i	i	i
CN(C)S(=O)(=O)c1cccc(NC(=O)c2cc(=O)[nH]c3ccccc23)c1	i	i	i	i	i	i	nt	nt	nt	nt
O=C(CNS(=O)(=O)c1c(F)cccc1F)NC1CCCc2ccccc21 (centres undefined)	i	i	i	i	nt	nt	nt	nt	nt	nt
CCOC(=O)Cc1csc(NC(=O)c2csc(C)c2)n1	i	i	i	i	100	i	42.0%	i	i	i
COc1ccc(CNc2ccc(-c3ccc(OC)cc3)nn2)cc1	i	i	i	i	100	i	i	i	i	i
Cc1c(C(=O)Nc2ccccc2)cnn1-c1ccccc1	i	i	i	i	i	nt	nt	nt	nt	nt
Cc1ccsc1C(=O)N1CCCC(C)(C(=O)NS(=O)(=O)C2CC2)C1 (centres undefined)	nt	nt	i	nt	nt	nt	nt	nt	nt	nt
Cc1nc2ccc(NC(=O)c3ccc(Cl)c([N+](=O)[O-])c3)cc2s1	i	i	i	i	i	i	nt	nt	nt	nt
Cc1nc(OCc2ccccc2)c2ccccc2n1	i	i	i	i	100	i	i	i	i	i
O=C(Nc1ccc(Cc2nc3ccccc3s2)cc1)c1ccncc1	i	i	i	i	25	nt	17%	i	i	i
CC1CCN(C(=O)c2[nH]cnc2C(=O)N[C@@H](CCCCNC(=O)OC(C)(C)C)C(=O)OC(C)(C)C)CC1	i	i	i	i	100	nt	i	i	i	i
COC(=O)[C@@]1(C(C)C)N=C(c2cc(OC)c(OC)c(OC)c2)[C@]2(O1)C(=O)Nc1ccccc12	nt	nt	i	nt	nt	nt	nt	nt	nt	nt
C=CCn1c(O)c(N=O)c2ccccc21	i	i	i	i	i	nt	nt	nt	nt	nt
CC(C)CSc1nnc2c(n1)[nH]c1ccccc12	i	i	i	i	i	i	nt	nt	nt	nt
O=C(CCCSc1nc2ccccc2[nH]1)N1CCN(c2ccc([N+](=O)[O-])cc2)CC1	i	i	i	i	25	i	20%	i	i	i
CSCC[C@H](NC(=O)OC(C)(C)C)c1nnc(SCc2ccc(F)cc2)o1	i	i	i	i	100	i	i	i	i	i
CC(=O)Nc1ccc(S(=O)(=O)Nc2cccc(-c3nc4ccccc4o3)c2)cc1	i	i	i	i	100	i	i	i	i	i
COc1ccc(Cl)cc1-n1c(=S)sc2c(=O)[nH]c(SCC(=O)C(C)(C)C)nc21	i	i	i	i	100	nt	27.5%	i	i	i
CC1=CC(=O)C=CC1=Nc1ccc(N(C)C)cc1	nt	nt	i	nt	nt	nt	nt	nt	nt	nt
CCOC(=O)c1oc2ccc(S(=O)(=O)Nc3ccc4c(c3)n(C)c(=O)n4C)cc2c1C	i	i	i	i	25	i	i	i	i	i
COc1ccc(C2=CN(Cc3ccccc3)CCC2=O)cc1	i	i	i	i	nt	nt	nt	nt	nt	nt
CCN(CC(=O)NC(C)(C)C)C(=O)c1ccccc1SCC(=O)NC1CCCCCCC1	i	i	i	i	i	nt	nt	nt	nt	nt
COCCNC(=O)C1CCCN(Cc2ccc(-c3ccccc3)cc2)CC1 (centres undefined)	nt	nt	i	nt	nt	nt	nt	nt	nt	nt
SMILES	GRK2 inh	TLR9-MyD88 inh	NOD2 RIPK2 PPI	ANO1 activ	ANO1 block	TLR4-MyD88 BLA	TMEM16A reconf	HEK293 Ca mobil	Parental YFP cnt	ClC-1 inh
COc1ccc(/C=C/C(=O)c2ccc3c4c(cccc24)CC3)cc1OC	i	i	i	i	i	i	nt	nt	nt	nt
O=C(Nc1cccc(Br)c1)c1cc2ccccc2o1	i	i	i	i	25	i	i	i	i	i
CCOc1ccc(NC(=O)CNc2cccc(S(=O)(=O)N3CCCCCC3)c2)cc1OCC	i	i	i	i	nt	nt	nt	nt	nt	nt
N#Cc1c(NCc2ccccc2)ccnc1NCc1cccnc1	i	i	i	i	100	i	18%	i	i	i
COc1ccc(-c2c3c(nc4sc5c(Cl)nc(C)nc5c24)CCC3)cc1	i	i	i	i	100	i	i	i	i	i
CNc1nc(SCc2ccccc2Cl)nc2c1CCCC2	i	i	i	i	100	i	56%	i	i	i
O=C(c1ccncc1)c1ccc(N2CCN(C3CC(=O)N(Cc4ccccc4)C3=O)CC2)cc1 (centres undefined)	i	i	i	i	100	i	25%	i	i	i
CN1C=CC2=C(C#N)C(N)C(C#N)(C#N)[C@H](c3ccccc3)[C@H]2C1 (some centres undefined)	i	i	i	i	i	i	nt	nt	nt	nt
Cc1cccc(NC(=O)/C(C#N)=C/c2cccc([N+](=O)[O-])c2)n1	i	i	i	i	i	nt	nt	nt	nt	nt
CCCCNC(=O)c1sc(=S)n2c1[nH]c(=O)c1ccccc12	i	i	i	i	100	i	56%	i	i	i
O=S(=O)(NCC1CCCN(Cc2ccccc2O)C1)c1cccc2cccnc12 (centres undefined)	i	i	i	i	i	nt	nt	nt	nt	nt
CC1CCN(CCOCCOc2ccccc2-c2ccccc2)CC1	i	i	i	i	i	i	nt	nt	nt	nt
CCCOc1ncnc2c1[nH]c1ccccc12	i	i	i	i	i	i	nt	nt	nt	nt
COc1ccccc1OCCCC(=O)Nc1nnc(C2CCCO2)s1 (centres undefined)	i	i	i	i	i	nt	nt	nt	nt	nt
CC1(C(=O)NS(=O)(=O)C2CC2)CCCN(C(=O)c2cccs2)C1 (centres undefined)	nt	nt	i	nt	nt	nt	nt	nt	nt	nt
COc1ccc(OC)c(NC(=O)CSc2ccc3ccccc3c2)c1	i	i	i	i	100	i	i	i	i	i
O=C(OCc1ccccc1Cl)c1ccccc1C(=O)c1ccccc1	i	i	i	i	100	i	i	i	i	i
CN1c2ccccc2C(O)=C(C(=S)Nc2ccccc2)S1(=O)=O	i	i	i	i	i	i	nt	nt	nt	nt
Cc1occc1C(=O)Nc1ccc(Br)cc1F	i	i	i	i	100	i	i	i	i	i

Compound activity (PubChem)
